Measured values reported in PubChem BioAssay AID1903 (Southern Research Specialized Biocontainment Screening …, 2009).
In all, about 310,000 compounds went through this assay and about 1,200 (0.39%) were called active. How the calls were made is not given here. The list is a sample of the results. Results with a measured potency or affinity are listed apart.

What follows are molecules tested against Large T antigen (Simian virus 40) (UniProt P03070) (assay: TAg ATPase/helicase activity blockers – biochemical (AID 1903)). Conditions: SV40 large T antigen ATPase/helicase inhibition assay; at 20 µM; active compounds read high.
Chain of Large T antigen (Simian virus 40) (P03070 whole entry, looked up): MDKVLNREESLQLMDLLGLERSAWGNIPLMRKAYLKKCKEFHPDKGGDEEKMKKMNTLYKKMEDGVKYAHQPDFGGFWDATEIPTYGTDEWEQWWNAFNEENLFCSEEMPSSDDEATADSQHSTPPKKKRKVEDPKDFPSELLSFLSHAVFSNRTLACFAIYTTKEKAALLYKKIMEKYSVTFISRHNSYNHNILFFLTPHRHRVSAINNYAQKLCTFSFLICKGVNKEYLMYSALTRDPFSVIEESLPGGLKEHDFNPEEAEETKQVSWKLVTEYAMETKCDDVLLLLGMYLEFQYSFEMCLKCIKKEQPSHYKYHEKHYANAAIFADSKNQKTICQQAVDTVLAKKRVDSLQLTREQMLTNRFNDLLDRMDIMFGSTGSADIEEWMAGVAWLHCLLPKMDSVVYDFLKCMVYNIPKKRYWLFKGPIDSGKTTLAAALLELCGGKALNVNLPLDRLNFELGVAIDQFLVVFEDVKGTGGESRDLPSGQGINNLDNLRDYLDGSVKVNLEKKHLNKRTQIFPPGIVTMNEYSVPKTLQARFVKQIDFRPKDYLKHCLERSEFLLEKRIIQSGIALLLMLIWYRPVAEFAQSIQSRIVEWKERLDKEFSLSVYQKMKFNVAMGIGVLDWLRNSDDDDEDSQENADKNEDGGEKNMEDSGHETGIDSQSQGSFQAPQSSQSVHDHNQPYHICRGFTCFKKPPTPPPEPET

inhibition, inactive:
Cn1c(CNC(=O)C(Cc2ccccc2)NC(=O)c2cccc(F)c2)cc(=O)n(C)c1=O (stereo not drawn) -0.65%, O=C(NNC(=O)c1ccc[nH]1)c1cc(Cl)cc(Cl)c1 10.3%, COc1ccccc1C(=O)NNC(=O)c1ccc(NS(=O)(=O)c2cccs2)cc1 16.7%, O=S(=O)(c1ccccc1)N1CCN(Cc2ccc(Cl)cc2)CC1 10.3%, O=C1CCCC/C1=C/Nc1cccc(C(F)(F)F)c1 18.4%, CC1SCC(NC(=O)c2ccccc2Cl)CS1 (stereo not drawn) 8.46%, CC(=O)OCCN1C(=O)c2cccc3cc([N+](=O)[O-])cc(c23)C1=O 14.1%, Cc1ccc(-c2[nH]ncc2C(=O)c2ccc(Br)cc2)c(O)c1 7.57%, CCCN1C(=O)C(NC(=O)c2ccncc2)(C(F)(F)F)C2=C1CC(C)(C)CC2=O (stereo not drawn) -1.41%, Cc1ccc(/C=C/c2onc(C)c2S(=O)(=O)N2CCC(C(=O)NC(C)(C)C)CC2)cc1 2.7%, CC(C)C(=O)Nc1ccc(-c2csc(-c3ccccc3)n2)cc1 1.63%, CC(C)C(=O)Nc1cccc(-c2csc(-c3ccccc3)n2)c1 -59.4%, CCOC(=O)Cc1csc(NC(=O)/C=C/c2cccc(Br)c2)n1 -3.33%, COc1cc(C(=O)Nn2c(C)nc3ccccc3c2=O)cc(OC)c1OC 7.45%, CSc1ccc(/C=C2\C(=N)N3N=C(CC(=O)N4CCCCC4)SC3=NC2=O)cc1 26.3%, COc1ccc(/C=C2/C(=N)N3N=C(CC(=O)N4CCCC4)SC3=NC2=O)cc1OC 14.2%, CCc1ccc(/C=C2\C(=N)N3N=C(CC(=O)N4CCCCC4)SC3=NC2=O)cc1 10.1%, Cc1ccc(/C=C2/C(=N)N3N=C(CC(=O)N4CCCC4)SC3=NC2=O)cc1 30.2%, Cc1ccc(/C=C2\C(=N)N3N=C(CC(=O)N4CCCCC4)SC3=NC2=O)cc1 26.9%, CC(C)c1ccc(/C=C2\C(=N)N3N=C(CC(=O)N4CCCCC4)SC3=NC2=O)cc1 36.9%, C=CCOc1ccc(/C=C2/C(=N)N3N=C(CC(=O)N4CCCC4)SC3=NC2=O)cc1OC 11.3%, CSc1ccc(/C=C2/C(=N)N3N=C(CC(=O)N4CCCC4)SC3=NC2=O)cc1 12.1%, COc1cc([N+](=O)[O-])ccc1NC(=O)CCCOc1cc(C)ccc1C 8.46%, CCOC(=O)c1nn(-c2ccc(Cl)cc2)c2nc(Nc3ccccc3)cc(=O)n12 5.22%, COc1ccc(C(=O)Nc2ccc(C)cc2C(=O)c2ccccc2)c(OC)c1 5.96%, Cc1ccccc1CNC(=O)c1ccccc1N 14.8%, CCn1cc(/C=C/C(=O)Nc2ccn(Cc3c(F)c(F)c(F)c(F)c3F)n2)cn1 -8.72%, NC(=O)c1ccc(NC(=O)CSc2cn(CC(=O)N3CCOCC3)c3ccccc23)cc1 2.11%, COc1ccc(Nc2ccc(Cl)nn2)cc1 17.6%, C/C(=N\Nc1ncc(Br)cn1)c1cccc([N+](=O)[O-])c1 10.7%, Cc1ccc(/C=C2/C(=N)N3N=C(CC(=O)N4CCCC4)SC3=NC2=O)o1 -4.18%, N=C1/C(=C\c2ccc(Br)o2)C(=O)N=C2SC(CC(=O)N3CCOCC3)=NN12 36.3%, Cc1cccc(C(=O)NNC(=O)CCn2nnc3ccccc32)c1 1.08%, COCc1cc(C)nc(SCC(=O)Oc2ccccc2)c1C#N 15.3%, COCc1cc(C)nc(SCC(=O)Oc2ccc(Cl)cc2)c1C#N 16%, Cc1cc(C(F)(F)F)nn1Cc1n[nH]c(=S)n1-c1ccc(F)cc1 15.9%, CS(=O)(=O)c1ccc(Cl)c(NC(=O)C2CCCN(C(=O)c3ccc(Cl)cc3)C2)c1 (stereo not drawn) 6.85%, COc1ccc(C(=O)NC(C(=O)NCC(=O)Nc2c(C)cccc2C)C(C)C)cc1 (stereo not drawn) 3.58%, Cc1nn(CC(=O)N2CCOCC2)c(=O)c2nn(-c3ccccc3)c(C)c12 1.18%, COc1cc(O)c(C(CCN2CCN(c3ccccc3)CC2)c2ccc3c(c2)OCO3)c(OC)c1 (stereo not drawn) 7.18%, CC(=O)Oc1ccc2c(C)cc(=O)oc2c1 17%, CC(=O)Oc1cc2oc(=O)cc(C)c2cc1Cl 14.8%, CC(C)N(C(=S)Nc1cccnc1)c1ccccc1 12.6%, Fc1cccc(F)c1/C=N/NC(=S)Nc1cccnc1 24.5%, CN(C(=S)Nc1ccc(Oc2ccccc2)cc1)c1ccc(O)cc1 21.8%, CC(C)(C)c1ccc(/C=N/NC(=S)Nc2cccnc2)cc1 9.92%, COc1ccc(O)c(/C=N/NC(=S)Nc2cccnc2)c1 25.1%, Fc1ccc(/C=N/NC(=S)Nc2cccnc2)cc1 7.01%, NC(=O)c1ccc(NC(=O)CCCNC(=O)c2ccc(Cl)cc2)cc1 8.64%, CCc1ccc(C2=NNC(=Nc3cccc(S(=O)(=O)N(C)C)c3)SC2)cc1 4.35%, CCC(C)N(C(=O)c1csnn1)C(C(=O)NC1CCCC1)c1c(F)cccc1Cl (stereo not drawn) 7.33%, CCN(CC)CCNC(=O)c1ccc(NC(=O)c2ccc(C(=O)c3ccccc3)cc2)cc1 37.6%, O=C(NCCc1c[nH]c2ccccc12)C(=O)NCC1OCCCN1S(=O)(=O)c1ccccc1 (stereo not drawn) 16.5%, Cc1ccc(S(=O)(=O)N2CCOC2CNC(=O)C(=O)NCCc2c[nH]c3ccccc23)cc1 (stereo not drawn) -3.07%, COc1ccc(O)c(C(=O)c2cnc3c(c2)c(=O)[nH]c(=O)n3C)c1 3.44%, Fc1ccc(/C=N\Nc2cccc(F)c2)cc1 8.31%, Cc1ccc(N(C(=O)Cc2c[nH]c3ccccc23)C(C(=O)NC2CCCCC2)c2ccco2)cc1 (stereo not drawn) -1.52%, CN(C)CCCOc1ccc2c(c1)Sc1ccccc1CC2=O -4.85%
